Reference: PubChem BioAssay AID1159580 (chemical genetic matrix, 2015)
Among all 5,500 compounds or so, about 2,000 (36%) were called active. Roughly 18% stayed inconclusive and do not appear here. Rule as the data show it: active = normalized growth mostly below about 0.91 (no sharp cut-off); inconclusive = no clear call, values can overlap the other calls; inactive = mostly above about 0.92. The list shows a part of the results.

Assay: chemical genetic growth profiling, strain panel (AID 1159580);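 also: tested at 20 µM; growth read once vehicle control cultures reached saturation at 30 °C; 1 = growth at the plate median or of vehicle wells; lower values mean less growth of the strain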
Conditions: S. cerevisiae deletion strains, growth OD

Measured: normalized growth

Cc1ccc2c(c1)C(N1CCN(C)CC1)=Nc1cccnc1N2
inactive: locus YAL040C, strain CLN3, stronger effect = lower value 0.99 | locus YCL061C, strain MRC1 (second series), stronger effect = lower value 0.989 | locus YDR150W, strain NUM1, stronger effect = lower value 0.986 | locus YDR363W, strain ESC2, stronger effect = lower value 1.02 | locus YER002W, strain NOP16, stronger effect = lower value 1 | locus YGR078C, strain PAC10, stronger effect = lower value 0.983 | locus YJR075W, strain HOC1, stronger effect = lower value 1 | locus YMR263W, strain SAP30, stronger effect = lower value 0.982 | locus YNL128W, strain TEP1, stronger effect = lower value 1.09 | locus YNL153C, strain GIM3, stronger effect = lower value 0.998 | locus YNL175C, strain NOP13, stronger effect = lower value 0.997 | locus YNL197C, strain WHI3, stronger effect = lower value 0.988 | locus YNL224C, strain SQS1, stronger effect = lower value 1.01 | locus YNL322C, strain KRE1, stronger effect = lower value 0.988 | locus YOR083W, strain WHI5 (second series), stronger effect = lower value 0.991

Cc1cc2c(s1)Nc1ccccc1N=C2N1CCN(C)CC1
inactive: locus YHR030C, strain SLT2, stronger effect = lower value 0.975 | locus YHR079C, strain IRE1, stronger effect = lower value 0.976 | locus YJL095W, strain BCK1, stronger effect = lower value 1.01 | locus YJR066W, strain TOR1, stronger effect = lower value 0.944 | locus YLR113W, strain HOG1, stronger effect = lower value 1.05 | locus YNL183C, strain NPR1, stronger effect = lower value 0.969 | locus YOR231W, strain MKK1, stronger effect = lower value 1 | locus YPL256C, strain CLN2, stronger effect = lower value 1.03
